Reference: PubChem BioAssay (EPA / NIEHS)
Results filed as inconclusive are left out. Activity calls are given as the source filed them. Rule for the calls, unless noted: active = hit-call score of the fitted dose curve at least 0.9, where 1 is the maximum; inconclusive = response in the unintended direction; inactive = score below 0.9.

Legend:
[1] = CCTE_Padilla_ZF_144hpf_TERATOSCORE: (Legacy) CCTE's 144 Hour Post-fertilization zebrafish Assay Teratoscore, Padilla Lab (AID 2283679; active = hit-call score of the fitted dose curve at least 0.9, where 1 is the maximum; inactive = score below 0.9;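 for AC50: zebrafish embryos with chorions exposed by immersion from 6-8 hpf to 5 dpf with daily renewal; teratogenicity score from eye scoring of death hatching and malformations at 144 hpf; higher score means more developmental defects relative to DMSO baseline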)
Procedure, shortened: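 Larvae scored by eye at 144 hpf for death, hatching and malformations after a day in clean Hanks'. Before that, daily-renewed exposure at 80 uM (0.4% DMSO, 26C) from roughly 6-8 hpf through 5 dpf, 4 embryos per chemical.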

[2] = STM_H9_CystineISnorm_perc: Stemina devTOX quickPredict H9 human embryonic stem cell (hESC)-based Assay for Cystine (CYSS) Metabolite Biomarker, Normalized (AID 2283713; active = hit-call score of the fitted dose curve at least 0.9, where 1 is the maximum; inactive = score below 0.9)
Procedure, shortened: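 Cystine in spent media from the last 24 h of a 72 h H9 hESC exposure (daily re-dosing), measured by UPLC-HRMS. Values normalized to isotopic internal standard, then to 0.1% DMSO; viability via CellTiter-Fluor.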

[3] = STM_H9_OrnCyssISnorm_ratio: Stemina devTOX quickPredict H9 human embryonic stem cell (hESC)-based Assay for Ornithine (ORN):Cystine (CYSS) Ratio (AID 2283714)
Procedure, shortened: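 UPLC-HRMS of spent media: ORN/CYSS ratio of internal-standard-normalized percentages, DMSO (0.1%) baseline. Pluripotent H9 hESCs, 72h exposure, daily re-dosing with fresh media; last 24h media collected.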

[4] = Tanguay_ZF_120hpf_ActivityScore_legacy: (Legacy) Oregon State University Tanguay Lab 120 Hour Post-fertilization zebrafish Assay Score for Activity (AID 2283742);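 for AC50: dechorionated Tropical 5D wild-type zebrafish embryos held singly per well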
Procedure, shortened: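 Dechorionated 5D embryos, one per well, static exposure 6–120 hpf, 28C, sealed and dark; final DMSO 0.64% (vol/vol). Brightfield binary scoring of mortality plus 18 endpoints; gain-of-signal fit versus DMSO baseline.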

[5] = tested on: Thyroperoxidase (TPO), gene 445522; assay: CCTE_Simmons_GUA_TPO: CCTE's Guaiacol Assay for Thyroperoxidase (TPO) Inhibition, Simmons Lab (AID 2283750)
Procedure, shortened: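 Porcine thyroid microsomes (25 ug) in 200mM potassium phosphate, preincubated 30 s at 37C with compound (8 concentrations, 5 nM–87.5 uM) and 35mM guaiacol; 1mM H2O2 starts reaction. Absorbance change at 450nm over first 80 s; loss of signal versus DMSO, three replicates.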

[6] = target: Luciferin 4-monooxygenase (Photinus pyralis) (UniProt P08659); assay: CCTE_Simmons_QuantiLum_inhib_2: CCTE's Firefly Luciferase Inhibition Assay, Simmons Lab (AID 2283767);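 for AC50: potency for inhibitors that lower luciferase luminescence relative to DMSO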
Luciferin 4-monooxygenase (Photinus pyralis), sequence (P08659 whole entry, looked up): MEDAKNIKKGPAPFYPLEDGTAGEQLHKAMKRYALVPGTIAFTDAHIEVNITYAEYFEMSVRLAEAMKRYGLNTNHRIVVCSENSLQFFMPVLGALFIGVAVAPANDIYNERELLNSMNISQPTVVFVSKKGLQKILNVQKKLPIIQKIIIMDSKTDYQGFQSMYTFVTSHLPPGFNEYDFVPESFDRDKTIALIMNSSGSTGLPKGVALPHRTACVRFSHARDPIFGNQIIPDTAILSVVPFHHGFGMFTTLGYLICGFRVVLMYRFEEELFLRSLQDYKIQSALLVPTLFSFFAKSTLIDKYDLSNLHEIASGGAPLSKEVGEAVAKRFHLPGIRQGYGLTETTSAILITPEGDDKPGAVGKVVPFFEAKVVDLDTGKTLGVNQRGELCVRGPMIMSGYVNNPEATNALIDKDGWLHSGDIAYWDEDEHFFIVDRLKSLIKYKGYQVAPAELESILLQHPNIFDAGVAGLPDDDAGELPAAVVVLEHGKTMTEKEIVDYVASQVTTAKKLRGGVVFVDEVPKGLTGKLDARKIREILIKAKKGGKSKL
Procedure, shortened: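 Eight test concentrations, 5 nM up to 87.5 uM final, preincubated 30min at 37C in the dark with purified luciferase (0.5% DMSO final). Detection reagent (150uM D-luciferin, 147uM dATP, 75uM CoA, pH 7.8) injected per well before kinetic luminescence read; three replicates.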

[7] = tested on: zebrafish Androgen Receptor (AR), gene 100005148; assay: ATG_zfAR_XSP1: Attagene TRANS-FACTORIAL Multi-Species (XSP1) HepG2 Assay for zebrafish Androgen Receptor (AR) (AID 2283771)
Procedure, shortened: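 Gain-of-signal versus DMSO was measured as reporter transcripts quantified by RT-PCR, fluorescent labelling and capillary electrophoresis after 24 h chemical exposure. The cells were HepG2 expressing a chimeric zebrafish AR-GAL4, co-stimulated with 3 nM 6-alpha-fluorotestosterone.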

[8] = target: zebrafish Estrogen Receptor (ESR1), esr1 (gene 259252) (UniProt P57717); assay: ATG_zfER1_XSP1: Attagene TRANS-FACTORIAL Multi-Species (XSP1) HepG2 Assay for zebrafish Estrogen Receptor (ESR1) (AID 2283772)
zebrafish Estrogen Receptor (ESR1), esr1 (gene 259252), sequence (P57717 whole entry, looked up, the tested form may be a part): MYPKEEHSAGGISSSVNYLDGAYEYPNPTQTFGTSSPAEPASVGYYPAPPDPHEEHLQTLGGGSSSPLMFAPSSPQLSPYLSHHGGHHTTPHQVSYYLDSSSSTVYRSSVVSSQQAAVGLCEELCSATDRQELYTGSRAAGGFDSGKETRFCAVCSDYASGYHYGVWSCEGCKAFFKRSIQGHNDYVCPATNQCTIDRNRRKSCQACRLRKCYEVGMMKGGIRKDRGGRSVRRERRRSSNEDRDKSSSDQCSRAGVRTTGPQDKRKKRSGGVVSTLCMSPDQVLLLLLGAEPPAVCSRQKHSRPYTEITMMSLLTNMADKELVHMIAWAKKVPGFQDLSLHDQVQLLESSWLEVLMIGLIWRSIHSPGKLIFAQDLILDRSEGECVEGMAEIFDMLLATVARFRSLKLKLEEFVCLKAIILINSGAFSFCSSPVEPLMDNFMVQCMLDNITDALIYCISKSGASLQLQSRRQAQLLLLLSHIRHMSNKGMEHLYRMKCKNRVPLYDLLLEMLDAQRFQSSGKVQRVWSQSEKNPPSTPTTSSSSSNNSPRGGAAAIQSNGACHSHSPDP
Procedure, shortened: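 Exogenous chimeric receptor-GAL4 activity is measured in transiently transfected human HepG2 liver cells after 24 h compound exposure. Reporter transcripts are detected by RT-PCR and fluorescent capillary electrophoresis, analysed for signal gain relative to DMSO.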

[9] = tested on: zebrafish Estrogen Receptor (ESR2B), gene 317733; assay: ATG_zfER2b_XSP1: Attagene TRANS-FACTORIAL Multi-Species (XSP1) HepG2 Assay for zebrafish Estrogen Receptor (ESR2B) (AID 2283773)
Procedure, shortened: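 Multiplexed TRANS format in transfected HepG2 liver cells, chimeric NR-Gal4 from zebrafish ESR2B. 24 h dosing; medium contains 3 nM 6-alpha-fluorotestosterone. mRNA induction by RT-PCR/CE, positive direction vs DMSO.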

[10] = CEETOX_H295R_MTT_cell_viability: Viability Assessment in the CeeTox HT-H295R MTT Assay (AID 2283718; active = hit-call score of the fitted dose curve at least 0.9, where 1 is the maximum; inactive = score below 0.9;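 for AC50: curve fitted both ways so AC50 may mark viability loss or gain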)
Procedure, shortened: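 Human H295R adrenal cells, prestimulated 48 h with 10 uM forskolin, were exposed 48 h to chemicals in 0.1% DMSO. Viability was measured in the same wells by MTT (0.5 mg/ml, 4 h, 37 C), absorbance 570/650 nm, as percent of controls.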

[11] = tested on: chicken Androgen Receptor (AR), gene 422165; assay: ATG_chAR_XSP1: Attagene TRANS-FACTORIAL Multi-Species (XSP1) HepG2 Assay for chicken Androgen Receptor (AR) (AID 2283768)
Procedure, shortened: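 Reporter mRNA read by RT-PCR with fluorescent labelling and capillary electrophoresis 24 h after chemical dosing of transiently transfected HepG2 cells. Chicken AR-Gal4 chimera, partially stimulated with 3 nM 6-alpha-fluorotestosterone; activity fitted upward relative to DMSO.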

Measured: AC50

[Cl-].[Cl-].[Hg+2]
active: [1] 0.0826 µM | [2] 0.882 µM | [3] 0.995 µM | [4] 4.32 µM | [5] 389 µM | [6] 10.4 µM

Clc1ccc(C(c2ccc(Cl)cc2)C(Cl)(Cl)Cl)cc1
active: [1] 3.44 µM | [8] 41.7 µM | [9] 1.95 µM
inactive: [2] | [4] | [7]

Cc1cc(N=Nc2ccccc2C)ccc1N
active: [1] 7.92 µM | [4] 33.3 µM | [6] 3.76 µM
inactive: [10]

OCCCBr
inactive: [1] | [2] | [3] | [4]

Cc1cccc(N)c1N
active: [1] 57 µM | [2] 79 µM | [3] 74.5 µM | [10] 1.07 µM | [4] 44.5 µM | [6] 35.7 µM

COC(=O)Nc1nc2ccccc2[nH]1
inactive: [4] | [6]
active: [1] 2.61 µM | [2] 10 µM | [3] 6.5 µM

O=C(Nc1ccccc1)c1ccccc1I
inactive: [10]
active: [1] 5.47 µM | [4] 11.6 µM

CCCCCOC(=O)c1ccccc1C(=O)OCCCCC
active: [1] 4.55 µM | [2] 19.8 µM | [3] 21.9 µM | [9] 40.7 µM
not listed: [5] | [6]
inactive: all other assays above

CCCCOC(=O)c1ccccc1C(=O)OCc1ccccc1
active: [1] 1.55 µM | [2] 32.6 µM | [3] 34.6 µM | [8] 26.6 µM | [9] 6.82 µM
inactive: [10] | [4] | [6] | [11]

CC(C)COC(=O)c1ccccc1C(=O)OCC(C)C
active: [1] 2.53 µM | [2] 33 µM | [3] 35.3 µM
inactive: [10] | [4]
